Reference: the supplement of paper PMC11732987, “Enantioselective OTUD7B fragment discovery through chemoproteomics screening and high-throughput optimisation” (Communications Chemistry, 2025)

Legend:
Test in all cases: log2 ratio of Biotin-Ahx-Ub-VS probe labelling (fragment/DMSO); higher = less target engagement (more negative = stronger competition), active = hit call of the paper (q ≤ 0.05, log2 ratio ≤ -1)
Details in all cases: compound concentration: 200 uM; treatment time: 3 h
[1] = target: T1, USP19 (UniProt O94966)
T1 sequence (whole entry): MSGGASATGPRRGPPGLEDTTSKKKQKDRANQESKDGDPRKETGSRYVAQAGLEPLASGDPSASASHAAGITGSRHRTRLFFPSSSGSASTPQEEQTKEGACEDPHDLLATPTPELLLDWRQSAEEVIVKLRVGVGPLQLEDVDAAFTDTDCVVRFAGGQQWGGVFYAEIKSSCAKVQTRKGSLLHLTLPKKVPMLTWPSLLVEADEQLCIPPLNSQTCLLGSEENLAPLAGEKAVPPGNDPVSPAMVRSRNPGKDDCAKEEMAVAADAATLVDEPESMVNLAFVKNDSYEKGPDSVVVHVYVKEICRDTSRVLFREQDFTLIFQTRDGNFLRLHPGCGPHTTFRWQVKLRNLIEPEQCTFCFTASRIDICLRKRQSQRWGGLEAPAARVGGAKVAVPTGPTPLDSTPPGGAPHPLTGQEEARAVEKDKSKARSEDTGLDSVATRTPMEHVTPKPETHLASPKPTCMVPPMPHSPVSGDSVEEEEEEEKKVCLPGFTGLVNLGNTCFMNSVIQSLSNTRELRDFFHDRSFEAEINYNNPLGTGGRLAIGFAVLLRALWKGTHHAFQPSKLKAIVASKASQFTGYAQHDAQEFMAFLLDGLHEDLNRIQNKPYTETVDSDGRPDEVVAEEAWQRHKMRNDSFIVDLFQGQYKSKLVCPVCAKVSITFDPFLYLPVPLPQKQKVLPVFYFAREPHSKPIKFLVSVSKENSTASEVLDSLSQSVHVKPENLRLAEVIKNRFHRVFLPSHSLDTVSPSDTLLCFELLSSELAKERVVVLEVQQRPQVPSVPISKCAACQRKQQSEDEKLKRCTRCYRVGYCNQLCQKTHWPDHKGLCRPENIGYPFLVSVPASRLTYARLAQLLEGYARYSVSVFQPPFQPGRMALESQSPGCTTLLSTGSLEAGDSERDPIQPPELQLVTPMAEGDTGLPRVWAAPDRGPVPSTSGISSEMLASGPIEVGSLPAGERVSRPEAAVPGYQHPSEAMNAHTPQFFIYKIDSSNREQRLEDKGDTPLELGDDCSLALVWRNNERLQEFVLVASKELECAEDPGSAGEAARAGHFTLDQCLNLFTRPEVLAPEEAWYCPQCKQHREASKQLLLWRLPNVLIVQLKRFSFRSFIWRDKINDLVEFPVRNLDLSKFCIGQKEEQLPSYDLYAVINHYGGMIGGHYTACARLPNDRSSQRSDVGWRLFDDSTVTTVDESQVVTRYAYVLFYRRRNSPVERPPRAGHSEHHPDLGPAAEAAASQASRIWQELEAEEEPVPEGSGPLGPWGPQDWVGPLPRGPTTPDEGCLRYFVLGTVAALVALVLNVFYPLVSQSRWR
Procedure, shortened: (§1)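 Labelled DUBs from HEK293T lysate were NeutrAvidin-enriched, digested with LysC and trypsin, and run by diaPASEF LC-MS/MS. Before that, each 495 µg sample in Tris/CHAPS/IGEPAL buffer with protease inhibitors was treated in triplicate with fragment at 200 µM or vehicle for 3 h, then with Biotin-Ahx-Ub-VS at 0.5 µM final for 1 h. Values are average log2 ratios of fragment over vehicle by unpaired t-test, based on global-median-normalised Spectronaut label-free quantities from proteins with ≥2 unique peptides.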

[2] = target: T2, USP22 (UniProt Q9UPT9)
T2 sequence (whole entry): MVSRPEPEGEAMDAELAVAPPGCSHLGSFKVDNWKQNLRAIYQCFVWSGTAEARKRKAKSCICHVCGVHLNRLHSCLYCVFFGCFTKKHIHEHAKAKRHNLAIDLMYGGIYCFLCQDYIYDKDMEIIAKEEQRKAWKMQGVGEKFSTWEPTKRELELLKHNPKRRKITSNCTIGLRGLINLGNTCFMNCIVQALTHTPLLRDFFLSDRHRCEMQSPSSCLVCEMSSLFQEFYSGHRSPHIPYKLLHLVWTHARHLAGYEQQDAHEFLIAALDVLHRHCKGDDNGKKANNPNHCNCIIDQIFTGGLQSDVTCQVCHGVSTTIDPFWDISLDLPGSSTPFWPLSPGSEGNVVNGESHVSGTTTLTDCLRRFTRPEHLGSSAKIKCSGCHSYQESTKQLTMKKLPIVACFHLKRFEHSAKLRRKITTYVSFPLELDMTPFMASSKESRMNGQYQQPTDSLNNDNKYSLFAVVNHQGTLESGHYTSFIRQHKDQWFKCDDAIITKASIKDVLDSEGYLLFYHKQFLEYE
Procedure, shortened: as §1

[3] = target: USP24 (UniProt Q9UPU5)
Chain of USP24 (Q9UPU5 whole entry): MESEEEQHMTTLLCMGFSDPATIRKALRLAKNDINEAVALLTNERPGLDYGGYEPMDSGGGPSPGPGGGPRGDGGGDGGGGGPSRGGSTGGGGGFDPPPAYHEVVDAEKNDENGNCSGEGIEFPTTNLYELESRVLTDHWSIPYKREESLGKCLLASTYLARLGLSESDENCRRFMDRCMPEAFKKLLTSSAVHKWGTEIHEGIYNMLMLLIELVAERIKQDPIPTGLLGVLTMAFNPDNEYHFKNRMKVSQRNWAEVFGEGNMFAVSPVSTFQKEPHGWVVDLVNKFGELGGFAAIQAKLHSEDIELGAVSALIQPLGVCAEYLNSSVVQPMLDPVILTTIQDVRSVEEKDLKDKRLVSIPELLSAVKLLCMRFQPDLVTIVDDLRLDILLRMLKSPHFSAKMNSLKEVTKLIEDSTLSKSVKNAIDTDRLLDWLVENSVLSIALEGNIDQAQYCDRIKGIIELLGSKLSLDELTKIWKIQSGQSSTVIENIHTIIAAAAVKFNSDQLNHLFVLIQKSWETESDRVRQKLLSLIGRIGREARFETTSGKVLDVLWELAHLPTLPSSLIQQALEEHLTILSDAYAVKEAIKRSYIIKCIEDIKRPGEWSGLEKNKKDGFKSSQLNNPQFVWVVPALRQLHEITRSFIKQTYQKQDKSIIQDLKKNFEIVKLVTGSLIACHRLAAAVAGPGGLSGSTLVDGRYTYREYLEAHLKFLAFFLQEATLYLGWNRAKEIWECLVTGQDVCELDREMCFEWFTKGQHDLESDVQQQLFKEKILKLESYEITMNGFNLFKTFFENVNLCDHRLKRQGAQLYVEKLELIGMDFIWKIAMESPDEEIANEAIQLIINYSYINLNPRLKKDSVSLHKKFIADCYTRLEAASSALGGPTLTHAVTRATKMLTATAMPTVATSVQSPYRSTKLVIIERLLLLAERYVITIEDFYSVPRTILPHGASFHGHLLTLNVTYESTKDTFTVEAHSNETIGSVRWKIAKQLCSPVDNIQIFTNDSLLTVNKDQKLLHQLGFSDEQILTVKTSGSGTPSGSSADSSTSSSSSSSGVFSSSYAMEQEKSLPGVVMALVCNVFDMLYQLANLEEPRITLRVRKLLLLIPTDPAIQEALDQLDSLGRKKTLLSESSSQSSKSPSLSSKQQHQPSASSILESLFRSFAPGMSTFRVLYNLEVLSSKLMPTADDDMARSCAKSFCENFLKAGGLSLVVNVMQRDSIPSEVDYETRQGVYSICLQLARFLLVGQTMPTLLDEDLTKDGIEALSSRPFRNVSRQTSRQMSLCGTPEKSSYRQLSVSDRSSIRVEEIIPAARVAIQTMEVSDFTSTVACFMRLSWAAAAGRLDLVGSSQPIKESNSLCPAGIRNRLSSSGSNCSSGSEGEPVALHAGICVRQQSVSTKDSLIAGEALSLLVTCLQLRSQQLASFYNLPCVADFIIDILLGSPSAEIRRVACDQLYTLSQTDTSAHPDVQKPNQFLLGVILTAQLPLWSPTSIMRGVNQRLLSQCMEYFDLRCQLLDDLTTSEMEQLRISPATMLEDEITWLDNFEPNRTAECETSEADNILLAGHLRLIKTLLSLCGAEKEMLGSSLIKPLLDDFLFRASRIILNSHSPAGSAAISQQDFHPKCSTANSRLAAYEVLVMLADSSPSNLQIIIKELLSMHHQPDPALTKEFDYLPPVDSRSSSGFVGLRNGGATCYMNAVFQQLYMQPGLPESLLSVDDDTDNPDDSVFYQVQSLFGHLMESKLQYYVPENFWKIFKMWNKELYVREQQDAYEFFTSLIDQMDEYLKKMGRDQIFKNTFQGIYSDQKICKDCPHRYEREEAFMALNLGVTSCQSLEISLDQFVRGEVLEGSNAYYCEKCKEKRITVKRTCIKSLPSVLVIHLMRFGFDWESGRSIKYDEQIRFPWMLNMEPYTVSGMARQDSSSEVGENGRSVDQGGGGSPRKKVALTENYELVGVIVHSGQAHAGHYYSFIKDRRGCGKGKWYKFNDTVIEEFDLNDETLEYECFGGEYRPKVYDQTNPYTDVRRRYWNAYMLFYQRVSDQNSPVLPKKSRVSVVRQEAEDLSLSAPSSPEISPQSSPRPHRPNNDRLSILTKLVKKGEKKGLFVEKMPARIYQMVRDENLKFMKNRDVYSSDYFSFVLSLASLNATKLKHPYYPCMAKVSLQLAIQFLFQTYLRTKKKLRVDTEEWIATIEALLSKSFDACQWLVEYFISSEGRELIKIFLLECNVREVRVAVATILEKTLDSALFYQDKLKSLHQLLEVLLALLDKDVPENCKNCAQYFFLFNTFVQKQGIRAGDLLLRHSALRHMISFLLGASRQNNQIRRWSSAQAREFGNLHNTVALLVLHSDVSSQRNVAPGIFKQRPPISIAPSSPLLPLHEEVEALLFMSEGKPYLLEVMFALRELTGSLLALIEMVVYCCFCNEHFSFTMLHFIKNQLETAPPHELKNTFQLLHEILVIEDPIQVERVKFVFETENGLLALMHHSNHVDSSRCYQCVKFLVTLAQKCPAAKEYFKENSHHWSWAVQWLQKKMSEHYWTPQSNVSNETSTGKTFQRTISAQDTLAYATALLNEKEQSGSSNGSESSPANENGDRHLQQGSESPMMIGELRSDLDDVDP
Procedure, shortened: as §1

[4] = target: T3, USP25 (UniProt Q9UHP3)
T3 sequence (whole entry): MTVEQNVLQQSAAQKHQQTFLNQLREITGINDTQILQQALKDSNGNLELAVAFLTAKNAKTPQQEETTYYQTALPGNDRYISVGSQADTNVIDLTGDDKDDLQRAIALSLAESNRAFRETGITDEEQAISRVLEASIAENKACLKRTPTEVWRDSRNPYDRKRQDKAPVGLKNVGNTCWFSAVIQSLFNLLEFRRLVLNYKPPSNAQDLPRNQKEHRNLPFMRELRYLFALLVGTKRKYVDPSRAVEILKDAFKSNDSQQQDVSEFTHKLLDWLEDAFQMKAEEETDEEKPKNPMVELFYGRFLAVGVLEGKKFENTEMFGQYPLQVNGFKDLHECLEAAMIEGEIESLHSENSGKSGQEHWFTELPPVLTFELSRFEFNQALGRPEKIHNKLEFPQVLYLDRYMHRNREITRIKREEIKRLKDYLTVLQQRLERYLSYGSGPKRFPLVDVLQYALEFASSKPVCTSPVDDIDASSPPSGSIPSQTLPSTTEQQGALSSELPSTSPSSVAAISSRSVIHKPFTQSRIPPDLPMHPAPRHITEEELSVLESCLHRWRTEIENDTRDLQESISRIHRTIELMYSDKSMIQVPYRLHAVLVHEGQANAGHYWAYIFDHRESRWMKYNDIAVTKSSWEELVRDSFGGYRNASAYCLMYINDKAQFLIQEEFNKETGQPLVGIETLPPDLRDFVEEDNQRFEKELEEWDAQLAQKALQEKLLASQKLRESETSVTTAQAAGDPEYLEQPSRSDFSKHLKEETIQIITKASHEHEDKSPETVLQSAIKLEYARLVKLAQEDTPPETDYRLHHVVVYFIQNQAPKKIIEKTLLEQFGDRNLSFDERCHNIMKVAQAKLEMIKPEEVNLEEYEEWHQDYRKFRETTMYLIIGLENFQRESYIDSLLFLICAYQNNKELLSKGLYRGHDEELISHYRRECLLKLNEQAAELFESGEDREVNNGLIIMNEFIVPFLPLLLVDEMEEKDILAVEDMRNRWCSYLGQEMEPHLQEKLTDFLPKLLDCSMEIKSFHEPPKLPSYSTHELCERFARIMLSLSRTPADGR
Procedure, shortened: as §1

[5] = target: T4, USP28 (UniProt Q96RU2)
T4 sequence (whole entry): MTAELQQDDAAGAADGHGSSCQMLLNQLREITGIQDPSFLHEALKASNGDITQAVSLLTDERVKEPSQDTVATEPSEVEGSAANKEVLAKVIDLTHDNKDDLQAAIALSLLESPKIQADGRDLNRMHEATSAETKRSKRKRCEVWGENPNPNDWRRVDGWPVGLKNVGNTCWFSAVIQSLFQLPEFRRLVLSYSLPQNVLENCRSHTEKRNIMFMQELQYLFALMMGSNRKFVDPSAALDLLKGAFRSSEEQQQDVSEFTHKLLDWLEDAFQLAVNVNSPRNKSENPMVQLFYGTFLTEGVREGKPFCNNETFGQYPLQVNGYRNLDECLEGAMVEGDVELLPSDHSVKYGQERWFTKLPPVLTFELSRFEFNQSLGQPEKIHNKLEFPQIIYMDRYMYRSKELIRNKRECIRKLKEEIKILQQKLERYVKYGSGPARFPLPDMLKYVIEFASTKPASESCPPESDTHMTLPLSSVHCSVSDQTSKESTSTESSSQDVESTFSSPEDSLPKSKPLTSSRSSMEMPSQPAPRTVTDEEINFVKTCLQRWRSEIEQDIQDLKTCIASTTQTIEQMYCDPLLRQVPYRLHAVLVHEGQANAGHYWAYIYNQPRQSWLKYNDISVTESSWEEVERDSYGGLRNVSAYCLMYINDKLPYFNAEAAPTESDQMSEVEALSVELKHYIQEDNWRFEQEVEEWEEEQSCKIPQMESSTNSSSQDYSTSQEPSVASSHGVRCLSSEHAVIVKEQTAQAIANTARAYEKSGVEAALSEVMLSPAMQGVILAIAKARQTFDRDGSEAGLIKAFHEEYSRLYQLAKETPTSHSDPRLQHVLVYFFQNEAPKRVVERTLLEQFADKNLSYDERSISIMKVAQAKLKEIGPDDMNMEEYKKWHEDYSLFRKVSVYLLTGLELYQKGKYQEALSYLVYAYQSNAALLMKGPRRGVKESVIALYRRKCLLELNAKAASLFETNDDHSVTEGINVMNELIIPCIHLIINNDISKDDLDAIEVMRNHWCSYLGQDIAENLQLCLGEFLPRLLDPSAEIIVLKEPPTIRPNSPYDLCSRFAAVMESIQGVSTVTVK
Procedure, shortened: as §1

Measured: log2 ratio of Biotin-Ahx-Ub-VS probe labelling

CS(=O)(=O)c1ccc(CNC(=O)CCl)cc1
inactive: [1] -0.123 | [2] -0.163 | [3] -0.159 | [4] -0.385 | [5] -0.583
